Over roughly 16,000 sequences, “rpm ratio (pull-down/input)” has its median near 0.94; the highest 2% begin near 1.7. Only a selection was taken, and the highest values are over-represented in it overall.

The assay has as its target T1, MBP-FoxP1dN (Mus musculus, UniProt P58462 326-579).
T1 sequence: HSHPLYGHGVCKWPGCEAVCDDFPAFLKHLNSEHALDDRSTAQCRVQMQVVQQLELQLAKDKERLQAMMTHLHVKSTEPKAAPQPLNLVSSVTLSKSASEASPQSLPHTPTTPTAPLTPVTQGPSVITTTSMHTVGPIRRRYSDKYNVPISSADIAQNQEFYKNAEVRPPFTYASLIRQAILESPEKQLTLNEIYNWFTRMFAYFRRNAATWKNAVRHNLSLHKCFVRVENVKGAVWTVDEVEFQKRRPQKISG
Description: PD-seq (MBP pull-down with sequencing); 20 mM Tris-HCl pH 7.5, 100 mM NaCl, 1.5 mM MgCl2, 0.4 uM protein, 0.1 uM dsDNA library, 30 min, room temperature, amylose pull-down; high values mean tight binding. Particulars: protein: recombinant; tags: His6-MBP; chain copies: 2; dsDNA, one strand shown. The method in brief:
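Protein and DNA were mixed at 0.4 µM and 0.1 µM and held for 30 min at room temperature in Tris pH 7.5 buffer with NaCl and MgCl2; the protein was a His6-MBP-tagged, N-terminally truncated mouse FoxP3 or FoxP1 fragment from E. coli, and the DNA a Klenow-filled double-stranded degenerate library. Amylose resin captured the complexes, which were washed three times. Binding is read as reads-per-million enrichment of pull-down versus input after Illumina sequencing, with replicates pooled.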
As for “GATGATTGTTCTCCCAGCTGATGAATTGAACGTCTCGAGTAAACAAATTTTCCTAATCTTTCTGTTCAAGCGCCATCTAC”, the binding signal is 0.787 RPM ratio (pull-down/input). The result for “GATGATTGTTCTCCCAGCTGATGAATTCTCCCTCTCGAGTAAACAAATTTTCCTAATCTTTCTGTTCAAGCGCCATCTAC” reads 0.869 RPM ratio (pull-down/input). With “GATGATTGTTCTCCCAGCTGATGAATTATCAAAATCGAGTAAACAAATTTTCCTAATCTTTCTGTTCAAGCGCCATCTAC”, the binding signal is 1.22 RPM ratio (pull-down/input). “GATGATTGTTCTCCCAGCTGATGAATTAGGCGCGTCGAGTAAACAAATTTTCCTAATCTTTCTGTTCAAGCGCCATCTAC”: the binding signal was 1.03 RPM ratio (pull-down/input). The result for “GATGATTGTTCTCCCAGCTGATGAATTGTTGTTTTCGAGTAAACAAATTTTCCTAATCTTTCTGTTCAAGCGCCATCTAC” reads 3.52 RPM ratio (pull-down/input); that for “GATGATTGTTCTCCCAGCTGATGAATTGTTGATGTCGAGTAAACAAATTTTCCTAATCTTTCTGTTCAAGCGCCATCTAC”, 2.27 RPM ratio (pull-down/input). With “GATGATTGTTCTCCCAGCTGATGAATTTATGTTTTCGAGTAAACAAATTTTCCTAATCTTTCTGTTCAAGCGCCATCTAC” the figure was 2.76 RPM ratio (pull-down/input). With “GATGATTGTTCTCCCAGCTGATGAATTATGAATATCGAGTAAACAAATTTTCCTAATCTTTCTGTTCAAGCGCCATCTAC”, the binding signal is 1.07 RPM ratio (pull-down/input). With “GATGATTGTTCTCCCAGCTGATGAATTTTTGCTATCGAGTAAACAAATTTTCCTAATCTTTCTGTTCAAGCGCCATCTAC” the figure was 1.21 RPM ratio (pull-down/input); with “GATGATTGTTCTCCCAGCTGATGAATTCCTAATATCGAGTAAACAAATTTTCCTAATCTTTCTGTTCAAGCGCCATCTAC”, 1.07 RPM ratio (pull-down/input); with “GATGATTGTTCTCCCAGCTGATGAATTGAATTTGTCGAGTAAACAAATTTTCCTAATCTTTCTGTTCAAGCGCCATCTAC”, 0.98 RPM ratio (pull-down/input). Regarding “GATGATTGTTCTCCCAGCTGATGAATTAGCGCACTCGAGTAAACAAATTTTCCTAATCTTTCTGTTCAAGCGCCATCTAC”, the binding signal was 0.88 RPM ratio (pull-down/input). With “GATGATTGTTCTCCCAGCTGATGAATTTGTTGTTTCGAGTAAACAAATTTTCCTAATCTTTCTGTTCAAGCGCCATCTAC” the figure was 2.54 RPM ratio (pull-down/input). In the case of “GATGATTGTTCTCCCAGCTGATGAATTGAGCAGATCGAGTAAACAAATTTTCCTAATCTTTCTGTTCAAGCGCCATCTAC”, the binding signal was 0.835 RPM ratio (pull-down/input). In the case of “GATGATTGTTCTCCCAGCTGATGAATTAATGTTTTCGAGTAAACAAATTTTCCTAATCTTTCTGTTCAAGCGCCATCTAC”, the binding signal is 2.45 RPM ratio (pull-down/input). On to “GATGATTGTTCTCCCAGCTGATGAATTAGGTTCATCGAGTAAACAAATTTTCCTAATCTTTCTGTTCAAGCGCCATCTAC”, for which the binding signal was 0.921 RPM ratio (pull-down/input). With “GATGATTGTTCTCCCAGCTGATGAATTTGTAAAATCGAGTAAACAAATTTTCCTAATCTTTCTGTTCAAGCGCCATCTAC”, the binding signal was 1.24 RPM ratio (pull-down/input).

Consider “GATGATTGTTCTCCCAGCTGATGAATTATTACGTTCGAGTAAACAAATTTTCCTAATCTTTCTGTTCAAGCGCCATCTAC”, for which the binding signal is 1.21 RPM ratio (pull-down/input). The result for “GATGATTGTTCTCCCAGCTGATGAATTGTTGCTCTCGAGTAAACAAATTTTCCTAATCTTTCTGTTCAAGCGCCATCTAC” reads 1.39 RPM ratio (pull-down/input); that for “GATGATTGTTCTCCCAGCTGATGAATTCATAAACTCGAGTAAACAAATTTTCCTAATCTTTCTGTTCAAGCGCCATCTAC”, 1.07 RPM ratio (pull-down/input).

With “GATGATTGTTCTCCCAGCTGATGAATTAAATTTGTCGAGTAAACAAATTTTCCTAATCTTTCTGTTCAAGCGCCATCTAC”, the binding signal is 1.06 RPM ratio (pull-down/input).

As for “GATGATTGTTCTCCCAGCTGATGAATTATTGATTTCGAGTAAACAAATTTTCCTAATCTTTCTGTTCAAGCGCCATCTAC”, the binding signal was 1.72 RPM ratio (pull-down/input). With “GATGATTGTTCTCCCAGCTGATGAATTATTTGTGTCGAGTAAACAAATTTTCCTAATCTTTCTGTTCAAGCGCCATCTAC” the figure was 2.12 RPM ratio (pull-down/input); with “GATGATTGTTCTCCCAGCTGATGAATTGCAATTCTCGAGTAAACAAATTTTCCTAATCTTTCTGTTCAAGCGCCATCTAC”, 1.38 RPM ratio (pull-down/input). As for “GATGATTGTTCTCCCAGCTGATGAATTATATTGATCGAGTAAACAAATTTTCCTAATCTTTCTGTTCAAGCGCCATCTAC”, the binding signal was 2.09 RPM ratio (pull-down/input). With “GATGATTGTTCTCCCAGCTGATGAATTTAGCTCCTCGAGTAAACAAATTTTCCTAATCTTTCTGTTCAAGCGCCATCTAC” the figure was 0.946 RPM ratio (pull-down/input); with “GATGATTGTTCTCCCAGCTGATGAATTGTTTCTTTCGAGTAAACAAATTTTCCTAATCTTTCTGTTCAAGCGCCATCTAC”, 1.58 RPM ratio (pull-down/input). For the sequence “GATGATTGTTCTCCCAGCTGATGAATTCTTCGTGTCGAGTAAACAAATTTTCCTAATCTTTCTGTTCAAGCGCCATCTAC”, the binding signal is 0.867 RPM ratio (pull-down/input).

In the case of “GATGATTGTTCTCCCAGCTGATGAATTGGACGTGTCGAGTAAACAAATTTTCCTAATCTTTCTGTTCAAGCGCCATCTAC”, the binding signal is 0.855 RPM ratio (pull-down/input). “GATGATTGTTCTCCCAGCTGATGAATTGTGCTGCTCGAGTAAACAAATTTTCCTAATCTTTCTGTTCAAGCGCCATCTAC”: the binding signal was 0.988 RPM ratio (pull-down/input). For the sequence “GATGATTGTTCTCCCAGCTGATGAATTACTACAATCGAGTAAACAAATTTTCCTAATCTTTCTGTTCAAGCGCCATCTAC”, the binding signal was 1.55 RPM ratio (pull-down/input). For the sequence “GATGATTGTTCTCCCAGCTGATGAATTGCCAATTTCGAGTAAACAAATTTTCCTAATCTTTCTGTTCAAGCGCCATCTAC”, the binding signal is 1.04 RPM ratio (pull-down/input).

In the case of “GATGATTGTTCTCCCAGCTGATGAATTAACCTGCTCGAGTAAACAAATTTTCCTAATCTTTCTGTTCAAGCGCCATCTAC”, the binding signal is 0.79 RPM ratio (pull-down/input).

For “GATGATTGTTCTCCCAGCTGATGAATTCGTGTGTTCGAGTAAACAAATTTTCCTAATCTTTCTGTTCAAGCGCCATCTAC”, the binding signal is 1.22 RPM ratio (pull-down/input). Consider “GATGATTGTTCTCCCAGCTGATGAATTTCGTTATTCGAGTAAACAAATTTTCCTAATCTTTCTGTTCAAGCGCCATCTAC”, for which the binding signal was 1.01 RPM ratio (pull-down/input). Consider “GATGATTGTTCTCCCAGCTGATGAATTACATGGTTCGAGTAAACAAATTTTCCTAATCTTTCTGTTCAAGCGCCATCTAC”, for which the binding signal was 1.12 RPM ratio (pull-down/input). Take “GATGATTGTTCTCCCAGCTGATGAATTATGGCAATCGAGTAAACAAATTTTCCTAATCTTTCTGTTCAAGCGCCATCTAC”: the binding signal is 1.23 RPM ratio (pull-down/input). For “GATGATTGTTCTCCCAGCTGATGAATTCGAGTTTTCGAGTAAACAAATTTTCCTAATCTTTCTGTTCAAGCGCCATCTAC”, the binding signal is 1.08 RPM ratio (pull-down/input).

Regarding “GATGATTGTTCTCCCAGCTGATGAATTATCTGAATCGAGTAAACAAATTTTCCTAATCTTTCTGTTCAAGCGCCATCTAC”, the binding signal was 0.99 RPM ratio (pull-down/input). As for “GATGATTGTTCTCCCAGCTGATGAATTTTTTACATCGAGTAAACAAATTTTCCTAATCTTTCTGTTCAAGCGCCATCTAC”, the binding signal is 0.953 RPM ratio (pull-down/input).

The values are drawn from paper PMC12820563, “FoxP3 forms a head-to-head dimer in vivo and stabilizes its multimerization on adjacent microsatellites”.
